Test systems include NCI-H23 lung; NCI-H522 lung; MALME-3M melanoma; MDA-MB-231 breast; M14 melanoma; UACC-62 melanoma; LOX IMVI melanoma; SK-MEL-28 melanoma; SR leukemia; OVCAR-8 ovarian; OVCAR-5 ovarian; OVCAR-4 ovarian; SK-OV-3 ovarian; IGROV1 ovarian; HS 578T breast; T-47D breast; SW-620 colon; MCF7 breast; HCT-116 colon; KM12 colon.
Assay in all cases: NCI-60 one-dose screen, 48 h (100 = growth as untreated, 0 = no growth, -100 = all killed)
What all share (settings): 10 µM

Each structure is given as a SMILES string. “And” between values parts separate entries of the source, which are not always exact repeats. Equal entries are not always repeated. This is part of a sample that, as a whole, favours compounds with a hit. Of some 83,000 tested, about 20% had one in any assay.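 Results are percent growth after 48 hours of single-concentration exposure. 100 means growth as in untreated cells, lower positive values show inhibition; negative values down to -100 show cell death.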 The source made the active and inactive calls. Rule for the calls: active = growth percent below 10; inactive = the rest.

Turning to `CC1=C[C@H]2O[C@@H]3C[C@@H](O)[C@](C)([C@@]2(C)CC1)[C@@]31CO1`, the growth is 28.4% (inactive) with NCI-H23 lung; 31% (inactive) in the assay with NCI-H522 lung; 21% (inactive) in the assay on MALME-3M melanoma; 42.4% (inactive) in the assay with MDA-MB-231 breast; 6.68% (active) in the assay on M14 melanoma; 44.5% (inactive) in the assay with UACC-62 melanoma. For the same compound, the growth in the assay on LOX IMVI melanoma is 13.6% (inactive); in the assay on SK-MEL-28 melanoma, 27.1% (inactive); with SR leukemia, 18.1% (inactive); with OVCAR-8 ovarian it was 27.7% (inactive); in the assay on OVCAR-5 ovarian, 78.9% (inactive); in the assay with OVCAR-4 ovarian it was 32% (inactive). Also, the growth in the assay with SK-OV-3 ovarian was 22.9% (inactive); in the assay on IGROV1 ovarian, 28.3% (inactive); in the assay with HS 578T breast, 37.8% (inactive); in the assay with T-47D breast, 29.6% (inactive); with SW-620 colon, 24% (inactive); in the assay on MCF7 breast it was 17.6% (inactive). Further, the growth with HCT-116 colon is 7.52% (active); in the assay on KM12 colon, 26.1% (inactive).

For the compound `COc1cc2c(O[C@@H]3OC[C@H](OC(C)=O)[C@H](OC(C)=O)[C@H]3O)c3c(c(-c4ccc5c(c4)OCO5)c2cc1OC)C(=O)OC3`, the growth in the assay on NCI-H23 lung is 46.3% (inactive); in the assay with NCI-H522 lung it was 4.7% (active); with MALME-3M melanoma, 39.3% (inactive); in the assay with MDA-MB-231 breast it was 13.7% (inactive); in the assay with M14 melanoma it was -17.9% (active); in the assay on LOX IMVI melanoma it was -53.7% (active). For the same compound, the growth with SR leukemia is 2.16% (active); in the assay with OVCAR-8 ovarian it was 24.3% (inactive); in the assay on OVCAR-5 ovarian, 73% (inactive); with OVCAR-4 ovarian, 51.4% (inactive); with SK-OV-3 ovarian it was 23.8% (inactive); in the assay with IGROV1 ovarian it was 47.9% (inactive). The growth with HS 578T breast is 60.3% (inactive); in the assay with T-47D breast it was -2.78% (active); with SW-620 colon it was 14.1% (inactive); with MCF7 breast, 36.9% (inactive); with HCT-116 colon, 9.2% (active); with KM12 colon, 27.8% (inactive).

For `CN(CCF)/N=N/c1nc[nH]c1C(N)=O`, the growth in the assay with NCI-H23 lung was 77% (inactive); in the assay with NCI-H522 lung, 64.2% (inactive); with MALME-3M melanoma, 37.5% (inactive); with MDA-MB-231 breast, 39.5% (inactive); with M14 melanoma it was 23.3% (inactive); with UACC-62 melanoma it was 31.2% (inactive). For the same compound, the growth was 17.5% (inactive) in the assay on LOX IMVI melanoma; 49.3% (inactive) with SK-MEL-28 melanoma; 22.3% (inactive) in the assay on SR leukemia; 27% (inactive) with OVCAR-8 ovarian; 62.8% (inactive) in the assay on OVCAR-5 ovarian; 44.2% (inactive) in the assay with OVCAR-4 ovarian. Further, the growth in the assay on SK-OV-3 ovarian is -4.12% (active); in the assay on IGROV1 ovarian, 44% (inactive); in the assay on HS 578T breast it was 93.1% (inactive); in the assay with T-47D breast it was 57.3% (inactive); with SW-620 colon, 25.9% (inactive); in the assay on MCF7 breast it was 36.2% (inactive). Moreover, the growth is 24% (inactive) in the assay on HCT-116 colon and 58.9% (inactive) with KM12 colon.

With `CCCCCCCCCC(=O)N[C@@](C)(CC)C(=O)N1CCC[C@H]1C(=O)N[C@@H](CC(C)C)C(=O)N[C@@](C)(CC)C(=O)N[C@@H](CCC(N)=O)C(=O)N[C@H](CCC(N)=O)C(=O)NC(C)(C)C(=O)NC(C)(C)C(=O)N[C@@H](CCC(N)=O)C(=O)N[C@H](CC(C)C)C(=O)N[C@H](CO)CC(C)C`, the growth in the assay with NCI-H23 lung was -78.3% (active) and -84.7% (active); with NCI-H522 lung, -84% (active) and -82.6% (active); in the assay with MALME-3M melanoma, -89.7% (active) and -98.6% (active); with MDA-MB-231 breast it was -92.2% (active) and -98.5% (active); in the assay on M14 melanoma it was -80.7% (active) and -65.5% (active); in the assay on UACC-62 melanoma it was -90.6% (active) and -99.6% (active). Besides, the growth with LOX IMVI melanoma was -87.8% (active) and -92.7% (active); in the assay with SK-MEL-28 melanoma it was -97.1% (active) and -100% (active); in the assay with SR leukemia it was -31.3% (active) and 16.2% (inactive); with OVCAR-8 ovarian, -74.1% (active) and -63.2% (active); in the assay with OVCAR-5 ovarian, -98.7% (active) and -100% (active); with OVCAR-4 ovarian, -38.1% (active) and -35.2% (active). For the same compound, the growth is -77.5% (active) and -56.9% (active) in the assay on SK-OV-3 ovarian; -84.9% (active) and -85.5% (active) in the assay on IGROV1 ovarian; -70.1% (active) and -58.6% (active) in the assay on HS 578T breast; -6.91% (active) and -59.3% (active) with T-47D breast; -79.7% (active) and -77.5% (active) in the assay with SW-620 colon; -76.7% (active) and -77.6% (active) in the assay on MCF7 breast. The growth was -66.1% (active) and -29% (active) in the assay on HCT-116 colon; -90.6% (active) and -93.5% (active) in the assay with KM12 colon.

On to `COc1cc2c(cc1OC)[C@@H]1N(CC2)C(=O)c2ccccc2[C@@]1(C)C(=O)O`, for which the growth in the assay with NCI-H23 lung was 102% (inactive); in the assay on NCI-H522 lung it was 99.8% (inactive); in the assay with MALME-3M melanoma, 64.6% (inactive); in the assay with MDA-MB-231 breast it was 101% (inactive); in the assay on UACC-62 melanoma, 95.8% (inactive); with LOX IMVI melanoma it was 105% (inactive). Further, the growth was 113% (inactive) in the assay on SK-MEL-28 melanoma; 117% (inactive) in the assay on SR leukemia; 104% (inactive) with OVCAR-8 ovarian; 106% (inactive) in the assay with OVCAR-5 ovarian; 105% (inactive) in the assay on OVCAR-4 ovarian; 113% (inactive) with SK-OV-3 ovarian. In addition, the growth in the assay on IGROV1 ovarian is 106% (inactive); with HS 578T breast, 108% (inactive); in the assay on T-47D breast it was 116% (inactive); with SW-620 colon it was 109% (inactive); with MCF7 breast, 97.4% (inactive); in the assay with HCT-116 colon, 111% (inactive). The growth in the assay with KM12 colon is 113% (inactive).

Regarding `CC(=O)O[C@@H]1[C@@H]2O[C@H]2[C@@](C)(O)C(=O)[C@@H](C)C/C=C/[C@H]2[C@@H]3O[C@]3(C)[C@@H](C)C3[C@H](Cc4ccccc4)NC(=O)[C@@]312` (some centres not stated), the growth was 70.4% (inactive) in the assay on NCI-H23 lung; 18.2% (inactive) in the assay on NCI-H522 lung; 71% (inactive) in the assay with MALME-3M melanoma; 22% (inactive) with MDA-MB-231 breast; 65.2% (inactive) in the assay with M14 melanoma; 78.8% (inactive) in the assay on UACC-62 melanoma. Further, the growth in the assay on LOX IMVI melanoma is 14.7% (inactive); with SK-MEL-28 melanoma, 71% (inactive); with SR leukemia, 60.7% (inactive); in the assay on OVCAR-8 ovarian, 84.4% (inactive); with OVCAR-5 ovarian, 96.3% (inactive); in the assay on OVCAR-4 ovarian, 55.8% (inactive). Also, the growth was 22.9% (inactive) in the assay on SK-OV-3 ovarian; 54.7% (inactive) in the assay with IGROV1 ovarian; 4.92% (active) with HS 578T breast; 33.6% (inactive) with T-47D breast; 55.5% (inactive) in the assay on SW-620 colon; 56.8% (inactive) in the assay with MCF7 breast. In addition, the growth with HCT-116 colon was 54.9% (inactive); in the assay on KM12 colon, 66.6% (inactive).
